We go through 8 molecules from PubChem BioAssay (NCATS).

This assay in a line: P-glycoprotein substrates identified in KB-8-5-11 adenocarcinoma cell line, qHTS therapeutic library screen (AID 1346987). Note: nearly all actives have a fitted effect of over 65% in size. The method, boiled down:
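KB-8-5-11, a colchicine-selected P-gp-overexpressing KB-3-1 subline, was grown without colchicine for the assay. Cells were seeded at 500 cells/well, dosed in concentration-response and incubated 72 h at 37 degree C, 5% CO2. Viability was read by CellTiter-Glo luminescence.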
(In general: qHTS replaces the single test concentration by a dilution series.)

Inconclusive results are not listed. Entries that show only a call come without a potency. The source made the active and inactive calls. Calls come from the whole dose curve; as a rule, active = well fitted inhibition curve with a large enough effect; inconclusive = small, poorly fitted or top-dose-only effect; inactive = flat fitted curve, though single readings scatter.
Potency is the fitted concentration of half-maximal effect.

For the molecule `CC(C)(C)c1ccc2c(c1)CC[C@H]2NC(=O)Nc1cccc2[nH]ncc12`, the Potency result is “inactive”.

With `CNC(C)C(=O)NC(C(=O)N1CCCC1C(=O)Nc1snnc1-c1ccccc1)C1CCCCC1` (stereo not drawn), the Potency entry was “inactive”.

As to `CC(=O)[C@H]1CC[C@H]2[C@@H]3CC=C4C[C@@H](OS(=O)(=O)O)CC[C@]4(C)[C@H]3CC[C@]12C`, the Potency result was “inactive”.

In the case of `Cc1nc2c(C(F)(F)F)cccc2nc1-c1ccc(-c2cccc(S(C)(=O)=O)c2)cc1`, the Potency result is “inactive”.

Consider `CCC/C=C/c1cc2c(C=O)c(O)c(CC=C(C)C)cc2o1`, for which the Potency entry is “inactive”.

Turning to `COc1cc2c(Nc3cc(F)c(Cl)c(Cl)c3)ncnc2cc1OCC1CCCN(C)CCC1`, the Potency was 16.4 µM (active).

As for `S=C(c1ccc(-c2ccc(Cl)c(Cl)c2)o1)N1CCCCC1`, the Potency result was “inactive”.

As to `CCOC(=O)N1c2ccc(C(F)(F)F)cc2C(N(Cc2cc(C(F)(F)F)cc(C(F)(F)F)c2)C(=O)OC)CC1CC` (stereo not drawn), the Potency result is “inactive”.
